Screening results: PubChem, National Center for Advancing Translational Sciences (NCATS)
IP6K1 inh: inhibitors of human IP6K1 | Q92551 | IP6K1 kinase, ADP-Glo luminescence, 2 h; stronger effect = lower value | activity change, % (series mostly up to about 58 µM) | 140,000 tested, 0.81% active | AID 1645851; in the data active = activity change below about -25%
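ADP-Glo luminescence measures ADP made by human IP6K1 during a 2 h RT reaction with ATP/IP6 (mix at 1.3 mM/130 uM); top library doses 57.5 and 19.1 uM final.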
KDM5B inh: blocks human KDM5B histone demethylase activity | Q9UGL1 | Potency, µM (titrated, usually from 57.7 µM), actives largely listed as inhibitors | 220,000 tested, 2.6% active | KDM5B demethylase, FDH-coupled NADH fluorescence (FDH is formaldehyde dehydrogenase) | AID 1347165; also: nearly all actives have a fitted effect of over 70% in size
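qHTS format, multiple compound concentrations. Buffer 50 mM HEPES pH 7.5/0.01% Tween-20; 200 nM KDM5BΔAP final; 10 min compound preincubation; substrate-mix levels 12.5 µM peptide, 25 µM α-KG, 0.25 mM NAD⁺; 30 min RT; ΔRFU.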
IP6K1 inh cnf: human IP6K1 inhibition, confirmatory. shares compounds with IP6K1 inh. recombinant IP6K1 kinase, ADP-Glo luminescence, 2 h. Potency, µM (top dose mostly 49 µM), usual class: inhibitors. 1,200 tested, 13% active. AID 1645852; also: nearly all actives have a fitted effect of over 65% in size
A number is an active result. A selection: hits, their analogues and other compounds. The true share with any hit is near 2.7%. Unless noted, calls follow the shape of the dose curve; as a rule, active = well fitted inhibition curve with a large enough effect; inconclusive = small, poorly fitted or top-dose-only effect; inactive = no such curve, though single readings can be large or run the other way.

COCC1CN(C2CCC2)CC12CCN(C(=O)COc1ccccc1)CC2 (stereo not given) was read as IP6K1 inh inactive and KDM5B inh inconclusive.
Screening O=C1NCCCCCCN(Cc2ccncc2)[C@@H]2CN(Cc3cccnc3)CC[C@@H]12 returned IP6K1 inh inactive and KDM5B inh inconclusive.
`CCCc1cc(=O)[nH]c(SCc2noc(-c3ccc(C)cc3)n2)n1` gave KDM5B inh inactive.
Screening Cc1ccc2c(c1)cc1c(=O)n(CC(=O)N3CCCCC3)nc(C)n12 returned IP6K1 inh -27.1, KDM5B inh inconclusive and IP6K1 inh cnf inactive.
O=C(O)c1cccc(Nc2ncnc3ccc(Br)cc23)c1 was read as IP6K1 inh -26, KDM5B inh inconclusive and IP6K1 inh cnf inconclusive.
`O=C(NCCc1ccccc1)c1cn2cc(-c3ccccc3)sc2n1` gave IP6K1 inh inactive.
For CCCSc1nn(CCN(C)C)c2nc3sc4c(c3c(=O)n12)CCCCC4 the results were KDM5B inh inactive.
For Cc1ccc2nc(CSc3ncnc4ccccc34)cn2c1 the results were KDM5B inh inactive.
CCN(Cc1ccncc1)Cc1cn(-c2ccccc2)nn1 was read as IP6K1 inh inactive and KDM5B inh inconclusive.
For C=CC(=O)Nc1cc(Nc2ncc(Cl)c(-c3c[nH]c4ccccc34)n2)c(OC)cc1N(C)CCN(C)C the results were IP6K1 inh -25.6 and IP6K1 inh cnf inconclusive.
For COc1ccc(-c2c(C)oc3cc(OCC(=O)Nc4cc(C)ccc4OC)ccc3c2=O)cc1 the results were KDM5B inh inactive.
Screening Fc1ccc(Cc2noc(-c3ccc(NCCCn4ccnc4)nc3)n2)cc1 returned IP6K1 inh inactive and KDM5B inh inactive.
Screening CC(Oc1cc2oc(=O)cc(-c3ccccc3)c2cc1Cl)C(=O)NCc1cccnc1 (stereo not given) returned KDM5B inh inactive.
Cc1ccc(S(=O)(=O)Oc2ccc(C3C4=C(CC(C)(C)CC4=O)OC4=C3C(=O)CC(C)(C)C4)cc2)cc1 was read as KDM5B inh inactive.
Cc1nc2cc(-c3cccc(F)c3)nn2c(C)c1CCC(=O)NC1CCN(Cc2ccccc2)CC1 was read as KDM5B inh inactive.
Cc1ccc([C@H]2Nc3ccc(S(=O)(=O)Nc4cccc(Cl)c4C)cc3[C@H]3C=CC[C@H]32)cc1 was read as IP6K1 inh -27.0, KDM5B inh inconclusive and IP6K1 inh cnf inactive.
`CCn1c2ccccc2c2cc(C(=O)N3C[C@@H](Oc4ccccc4)C[C@@H]3C(=O)NC)ccc21` gave IP6K1 inh inactive and KDM5B inh inconclusive.
For Cc1ccccc1C(=O)Nc1cccc(-c2nc3cccnc3s2)c1 the results were IP6K1 inh -28.9, KDM5B inh inconclusive and IP6K1 inh cnf inconclusive.
O=C(Nc1cccnc1)c1ccnc(-c2nnc3ccc(Nc4ccccc4)nn23)c1 was read as IP6K1 inh -56.4, KDM5B inh inconclusive and IP6K1 inh cnf inconclusive.
Screening COc1ccc(NC(=O)c2c(C)oc3ccn(Cc4cccc(F)c4)c(=O)c23)cc1F returned IP6K1 inh inactive and KDM5B inh inactive.
For CC(C)(C)OCC1CN(Cc2cccs2)S(=O)(=O)c2cnccc2O1 (stereo not given) the results were IP6K1 inh inactive.
`COc1cccc(C(=O)N2CC(=O)Nc3ccc(C)cc3C2c2ccc(F)cc2)c1OC` (stereo not given) gave IP6K1 inh -25.5, KDM5B inh inactive and IP6K1 inh cnf inactive.
Screening Cc1ccc(NC(=O)C(=O)NCC(c2ccc3c(c2)OCO3)N2CCN(C)CC2)cc1C (stereo not given) returned IP6K1 inh -27, KDM5B inh inactive and IP6K1 inh cnf inactive.
For Nc1cccc(-c2ccc(N3CCCCC3)nn2)c1 the results were IP6K1 inh -27, KDM5B inh inactive and IP6K1 inh cnf inconclusive.
Cc1cc(CS(=O)(=O)c2ccccc2)cc(OCc2ccc(CN3CCC[C@@H]3CO)cc2)c1 was read as IP6K1 inh -41.1 and IP6K1 inh cnf inactive.
CCc1ccc2c(CN(C)CCOc3ccccc3C)cc(=O)oc2c1 was read as KDM5B inh inactive.
O=C(O)c1ccc(-c2ccc(N3CCCCCC3)nc2)cc1 was read as IP6K1 inh inactive and KDM5B inh inconclusive.
Screening O=C1/C(=C/c2ccc3ccccc3c2)CCc2ccccc21 returned KDM5B inh inactive.
Screening Cc1ccc2nc(N/C(N)=N/S(=O)(=O)c3ccccc3)nc(C)c2c1 returned KDM5B inh inactive.
Screening O=C(NCC1CCCCCC1)c1nc2cccnc2n(CCc2ccccc2)c1=O returned IP6K1 inh inactive.
`CC(C1CC1)N(Cc1ccccc1)S(=O)(=O)c1ccc(Br)cc1` (stereo not given) gave KDM5B inh inactive.
`COc1ccc(-c2cc3c(=O)n(CCNC(=O)Cc4cccs4)ccn3n2)cc1` gave IP6K1 inh inactive and KDM5B inh inconclusive.
Screening COc1ccc(S(=O)(=O)N2CCCCC2)cc1NC(=O)c1nn(CC(C)C)c(=O)c2ccccc12 returned KDM5B inh inactive.
`CCn1c(CO)nnc1C1CC(NC(=O)c2cccc3c2OCCO3)C1` (stereo not given) gave IP6K1 inh -25, KDM5B inh inconclusive and IP6K1 inh cnf inactive.
Screening CCOc1ncccc1C(=O)Nc1cc(S(=O)(=O)N(C)C)ccc1C returned KDM5B inh inactive.
COc1ccccc1-c1ccc(C(=O)N2CCCC[C@H](N(C)C)C2)cc1 was read as IP6K1 inh -31.1, KDM5B inh inconclusive and IP6K1 inh cnf inactive.
`O=C(NC1CCN(c2cc(-c3cccs3)[nH]n2)C1)c1ccc2nc[nH]c2c1` (stereo not given) gave IP6K1 inh inactive and KDM5B inh inconclusive.
Screening C=C(Br)CN1CCN(C(=O)CN2CCCC2)CC1 returned KDM5B inh inactive.
For COc1ccc(CN2CCNc3cnc(OCc4cccnc4)cc3C2)cc1O the results were IP6K1 inh -29, KDM5B inh inactive and IP6K1 inh cnf inactive.
For N#Cc1ccccc1N1CCN(c2ccccc2)CC1 the results were KDM5B inh inactive.
Screening Cc1ccc2c(c1)N(C(=O)N1CCC(C(=O)NCc3cccc(Br)c3)CC1)CCO2 returned IP6K1 inh -102.2, KDM5B inh inactive and IP6K1 inh cnf inactive.
For Cc1cc(C)c(NS(=O)(=O)c2cccc(C(F)(F)F)c2)c(C)c1 the results were KDM5B inh inactive.
O=C(Nc1nc2ccc(F)cc2s1)c1ccc(CN2CCCCC2)cc1 was read as KDM5B inh inactive.
Cc1cc(C)cc(C(=O)N2CCC(Cc3nc(-c4cnccn4)no3)CC2)c1 was read as IP6K1 inh inactive and KDM5B inh inactive.
C/C(=N/O)C(C)N(O)C(C)/C(C)=N/O (stereo not given) was read as KDM5B inh inactive.
Screening O=C(Cc1ccc(NC(=O)N2CCSc3ncccc32)cc1)NCCc1ccccc1 returned IP6K1 inh -33.2, KDM5B inh inconclusive and IP6K1 inh cnf inactive.
COCCN1C(=O)c2ccccc2C(C(=O)NCCc2ccccc2)C12CCCC2 (stereo not given) was read as IP6K1 inh inactive and KDM5B inh inactive.
`CC(C)(C)c1cc(-c2nc3ccccc3[nH]2)n[nH]1` gave KDM5B inh inactive.
CC1CCN(C(=O)CC#N)CC1N(C)c1ncnc2[nH]ccc12 (stereo not given) was read as IP6K1 inh inactive and IP6K1 inh cnf inactive.
O=C(O)c1cccc(-c2cccc(F)c2)c1 was read as KDM5B inh inactive.
`CCc1noc(-c2cccn3c(CNC(=O)c4ccc(OC)cc4)nnc23)n1` gave IP6K1 inh inactive and KDM5B inh inconclusive.
